Reference: PubChem BioAssay AID588726 (The Scripps Research Institute Molecular Screening Center, 2011)
The whole screen tested about 360,000 compounds, of which about 8,200 (2.3%) were called active. The sample as a whole holds a higher share of actives than the screen did. A number with no mark means an inactive call. Rule as the data show it: active = inhibition above about 27%; inactive = the rest.

molecular target: Fructose-bisphosphate aldolase (Mycobacterium tuberculosis (strain ATCC 25618 / H37Rv)) (UniProt P9WQA3); assay: M. tuberculosis aldolase activity blockers – biochemical, fluorescence, strain H37Rv, primary screen (AID 588726);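 also: 0% = vehicle and 100% = reference inhibitor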; conditions: purified M. tuberculosis FBA, fluorescence read-out, at 1 µM, active compounds read high
Sequence (P9WQA3 whole entry, looked up): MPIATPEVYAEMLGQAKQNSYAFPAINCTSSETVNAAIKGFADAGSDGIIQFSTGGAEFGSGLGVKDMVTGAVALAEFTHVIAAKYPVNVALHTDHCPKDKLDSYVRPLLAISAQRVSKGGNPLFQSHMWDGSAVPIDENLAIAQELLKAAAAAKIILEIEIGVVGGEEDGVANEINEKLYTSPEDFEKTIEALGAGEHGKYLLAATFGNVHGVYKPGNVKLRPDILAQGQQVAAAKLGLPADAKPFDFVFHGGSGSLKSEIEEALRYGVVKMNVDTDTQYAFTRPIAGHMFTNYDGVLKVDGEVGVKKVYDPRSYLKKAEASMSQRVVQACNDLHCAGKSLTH

Compound	inhibition
Cc1ccc(Cn2c(C)c3cnn(CC(=O)NCCN4CCOCC4)c(=O)c3c2C)cc1	-0.73%
COCCCN1C(=O)C(=O)/C(=C(/O)c2ccc(S(=O)(=O)N3CCOCC3)cc2)C1c1ccc(F)cc1 (configuration not stated)	4.42%
Cc1ccccc1NC(=O)CCNS(=O)(=O)c1ccc2[nH]c(=O)oc2c1	-4.94%
CCOc1ccc2nc(C(=O)N3CCCC(C)C3)sc2c1 (configuration not stated)	0.22%
CCOC(=O)c1c(-c2ccccc2)oc2ccc(OCC(N)=O)cc12	72.7% (active)
Cc1ccc(C(=O)NNC(=O)OC(C)(C)C)c(Cl)c1	-0.17%
CCN(CCn1cccn1)Cc1nc(-c2ccc(C(=O)OC)cc2)no1	0.65%
CN(C)S(=O)(=O)c1ccc(N/C=C(\[N+](=O)[O-])S(=O)(=O)c2ccccc2)cc1	57.2% (active)
COc1cc(NC(=O)CSC(=S)N2CCCC2)c(OC)cc1Cl	9.36%
COc1ccc(NC(=O)/C(N=Nc2cccc(S(=O)(=O)Nc3ccc(SC(F)F)cc3)c2)=C(\C)O)cc1	-0.31%
CC(=O)Nc1cccc(Nc2ccc(C#N)cc2)c1	0.34%
Fc1ccc(COc2cccc(-c3n[nH]c(=S)o3)c2)cc1	29.4% (active)
CCn1c(CSc2nc(C)cc(C)n2)nnc1SCC(N)=O	-3.73%
Cc1ccccc1CCN(CC(=O)NC1CCCCC1)C(=O)c1csnn1	-2.02%
CCOc1ccc(S(=O)(=O)N2CCCC(C(=O)N3CCC(C(N)=O)CC3)C2)cc1Cl (configuration not stated)	2.08%
Cc1coc(C)c1C(=O)CC1(O)C(=O)N(C)c2ccc(Cl)cc21 (configuration not stated)	-1.99%
O=C(NCCCN1CCCC1=O)c1ccc(S(=O)(=O)Nc2ccccc2)cc1	-1.21%
O=C(Cc1ccccc1Cl)N1CCN(c2ccccn2)CC1	10.2%
C=CCOc1ccc(/C=C/C(=O)OCC(=O)NCC2CCCO2)cc1 (configuration not stated)	1.08%
C/C(=C\c1ccco1)CN1CCC(N2CCC(C(=O)N3CCOCC3)CC2)CC1	-2.26%
COc1ccc(CC(NC(C)=O)C(=O)N2CCN(C(=O)Nc3cccc(Cl)c3)CC2)cc1OC (configuration not stated)	1.24%

Compound	inhibition
Clc1ccc(-c2nc3ccccn3c2CN2CCSCC2)cc1	0.24%
CC(C)CN(C(=O)CSc1ncnc2sccc12)C1CCS(=O)(=O)C1 (configuration not stated)	2.25%
c1cnc(N2CCN(c3ccc4ccccc4n3)CC2)nc1	2.95%
CCOc1ccc(C(=O)NC(=S)Nc2ccc(N3CCOCC3)c(Cl)c2)cc1[N+](=O)[O-]	11%
COc1ccccc1C(=O)Nn1c(-c2cccs2)nc2ccccc2c1=O	0.05%
O=C(CNC(=O)c1ccccc1Br)NCCSc1ccc(Br)cc1	2.75%
O=C(c1ccccc1[N+](=O)[O-])N1CCC2(CC1)OCCO2	0.71%
CCCc1cc(=O)oc2c(C)c(OCC(=O)N3CCC(C(=O)O)CC3)ccc12	44.1% (active)
N#CC1(Nc2ccc3c4c(cccc24)CC3)CCCCC1	48% (active)
CC(=O)N1CCC(C(=O)Nc2nc(-c3ccccc3)ns2)CC1	-0.01%
O=C(Nn1c(-c2ccc(Cl)cc2)nc2ccccc2c1=O)c1cccnc1Cl	15%
Cc1cc(=O)oc(C)c1C(=O)NC1CC(C)(C)NC(C)(C)C1	0.07%
Cc1oc(CC(C)C)c(CN2CCCC2)c1C(=O)O	-9.07%
COc1ccc(S(=O)(=O)Nc2cccc3c2O[C@H](CN(C)S(=O)(=O)c2ccc(OC)cc2)[C@@H](C)CN([C@H](C)CO)C3=O)cc1	0.3%
COCCCNC(=S)N(CCN(C)C)Cc1cc2cc3c(cc2[nH]c1=O)OCCO3	28.8% (active)
O=c1ccc(-c2ccc(S(=O)(=O)Nc3ccccc3)o2)n[nH]1	2.01%
O=C(OC1CCOC1=O)c1ccc(-c2nc3ccccc3s2)s1 (configuration not stated)	36.7% (active)
CN(C)c1ccc(/C=N/NC(=O)c2ccc(Cn3cc(Br)cn3)o2)cc1	0.83%
COc1cc(OC)cc(C(=O)Nc2ccc(-c3nc4ccccc4o3)c(O)c2)c1	38% (active)
COCCCNC(=S)NCCNc1nc2cc(C)c(C)cc2cc1C#N	27.3% (active)
O=C1CC(Cc2ccc(Cl)cc2)C(=O)N1c1cc(Cl)ccn1 (configuration not stated)	-3.99%

Compound	inhibition
O=C(O)CCN1C(=O)CC2(CCCCC2)C1=O	1.19%
N#CCc1ccc(NC(=O)c2ccccc2C(=O)Nc2ccc(CC#N)cc2)cc1	1.02%
COc1cccc(CN2CCN(Cc3ccc4cccc(F)c4n3)CC2CCO)c1 (configuration not stated)	2.17%
O=C(NCc1ccccc1)c1onc(CSc2nc3ccccc3[nH]2)c1C(=O)NCc1ccccc1	27.9% (active)
COc1ccc(Cc2cc(-c3ccc(F)cc3)n[nH]c2=O)cc1	-0.22%
OC[C@@H]1CN(Cc2ccc3c(c2)OCO3)C[C@H](n2cnc3c(NCc4ccco4)ncnc32)O1	0.71%
O=C(Nc1cccc(F)c1)[C@@H]1CCCN1	4.68%
FC(F)Oc1ccccc1NC(=S)Nc1cccc(Cl)c1Cl	-0.26%
Fc1ccc(-c2nnc(CSc3nnc(-c4ccc5c(c4)OCO5)o3)o2)cc1	-2.07%
COc1ccc(Cc2nnnn2CC(=O)O)cc1	0.07%
Cc1ccccc1/[N+]([O-])=C/c1ccncc1	0.03%
CC(C)C(NC(=O)OCc1ccccc1)C(=O)OCC(=O)N1C(C)CCCC1C (configuration not stated)	2.57%
COc1cc(OC)cc(-c2c(-c3ccc(F)cc3)c3cc(-c4ccc5cc[nH]c5c4)ccc3n2C)c1	26.4%
N#Cc1c(N)n(CCOC(=O)c2ccc(Cl)cc2)c2nc3ccccc3nc12	69.1% (active)
O=C(CN1CCN(C(=O)C2CCCO2)CC1)Nc1c(Cl)cccc1Cl (configuration not stated)	-2.38%
CCOC(=O)C(CC)/C(C)=N\NC(=O)c1cccc(C)c1 (configuration not stated)	2.1%
COc1ccc(OC)c(NC(=O)CN(Cc2ccc(Cl)cc2)S(C)(=O)=O)c1	-0.32%
CS(=O)(=O)Nc1ccc(C(=O)N2CCCC2)cc1	4.14%
C#CCSc1nnc(-c2sc3ccccc3c2Cl)o1	4.19%
CCNC(=O)c1cccc(NC(=O)C2CC(=O)N(CCc3ccccc3)C2)c1 (configuration not stated)	3.18%
